This excerpt belongs to a sample that is enriched for hits.
MBNL1-CUG inh – inhibitors of human MBNL1 binding to CUG repeat RNA. Q9NR56. TR-FRET MBNL1-His/biotin-(CUG)12 binding, 665/545 ratio. Potency, µM (highest dose often 57.5 µM), for the others: top-dose activity change, negative = inhibition, hits mostly inhibitors. 0.036% of 280,000 active. AID 2675; active = well fitted inhibition curve with a large enough effect in the signal ratio, with a control signal flat, not every such curve was filed as active; inconclusive = small, poorly fitted or top-dose-only effect, or effect the other way, or a change in a side signal; inactive = no such curve, though single readings can be large or run the other way; the % refers to the signal ratio; note: potency is the fitted concentration of half-maximal effect; % is set by controls: 0 for no effect and ±100 for the full control effect
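Compounds (final 92 nM to 58 uM) are added to His-tagged MBNL1 and biotin-(CUG)12, then terbium anti-His antibody and streptavidin-XL665 (5 nM final). After 60 min at room temperature, the 665/545 nm ratio is read.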
IMPase Li cell – IMPase inhibition in cells with lithium potentiation; AID 1457; 0.35% of 210,000 active; Potency, µM (top dose mostly 59.4 µM), inactives show top-dose activity, negative = IMPase inhibition, most hits filed as inhibitors; CHO-M1 cells, IP1 TR-FRET (IP-One), carbachol + lithium;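 note: IP1 builds up when IMPase is blocked and the TR-FRET signal falls; potency is the fitted concentration of half-maximal effect; plate controls were basal vehicle for no effect and high inhibitor control for full effect; nearly all actives have a fitted effect of over 50% in size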
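CHO cells stably expressing M1 receptor (2000/well, cultured 16–30 h) treated 30 min at 37C with compound plus low lithium. Cytosolic IP1 by TR-FRET (665/620 ratio and 620 channel) after 10 min lysis; AC50 by Hill fit.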
RGS12 GoLoco inh – blocks human Gai1 binding to RGS12 GoLoco peptide, red readout; 0.44% of 230,000 active; Potency, µM (series often up to 61.6 µM), without a hit: at the top dose activity, negative = inhibition, hits mostly inhibitors; Gai1:RGS12 GoLoco peptide FP, rhodamine, 10 min; P63096; active = well fitted inhibition curve with a large enough effect, not every such curve was filed as active; inactive = no such curve, though single readings can be large or run the other way; note: potency is the fitted concentration of half-maximal effect; % is set by controls: 0 for no effect and ±100 for the full control effect; nearly all actives have a fitted effect of over 30% in size
Tb PFK inh-1 – blocks T. brucei phosphofructokinase; O15648; T. brucei PFK, ADP-Glo luminescence; Potency, µM (doses to about 57.5 µM), inactives show at the highest dose activity, negative = inhibition, usual class: inhibitors; 0.17% of 330,000 active; AID 485367;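 note: potency is the fitted concentration of half-maximal effect; 0% = uninhibited 1x PFK enzyme wells and -100% = no-enzyme wells; nearly all actives have a fitted effect of over 60% in size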
Target sequence (O15648 whole entry, looked up): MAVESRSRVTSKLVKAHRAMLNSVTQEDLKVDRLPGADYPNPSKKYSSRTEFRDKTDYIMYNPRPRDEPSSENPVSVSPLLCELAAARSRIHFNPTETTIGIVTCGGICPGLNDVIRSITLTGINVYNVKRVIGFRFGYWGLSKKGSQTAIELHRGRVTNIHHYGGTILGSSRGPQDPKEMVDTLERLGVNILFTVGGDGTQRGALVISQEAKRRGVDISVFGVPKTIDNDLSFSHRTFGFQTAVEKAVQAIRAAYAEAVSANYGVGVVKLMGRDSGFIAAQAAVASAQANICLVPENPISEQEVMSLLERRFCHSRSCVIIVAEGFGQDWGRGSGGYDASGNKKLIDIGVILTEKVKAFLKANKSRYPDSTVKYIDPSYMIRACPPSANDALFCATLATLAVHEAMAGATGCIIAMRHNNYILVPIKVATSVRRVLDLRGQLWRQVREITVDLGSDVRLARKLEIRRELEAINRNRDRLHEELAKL
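1.25 nM PFK with 0.5 mM F6P and 0.1 mM ATP in 0.1 M TEA pH 8.0, 5 mM MgCl2, incubated 45 min at room temperature; ADP measured by ADP-Glo luminescence; compounds titrated up to 57 uM.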
NPSR antagonist – antagonists of human neuropeptide S receptor cAMP signaling; Q6W5P4; CHO-NPSR cells, cAMP TR-FRET, antagonist mode; Potency, µM (series often up to 38.3 µM), inactives show top-dose activity change, negative = inhibition, hits mostly inhibitors; 1% of 220,000 active; note: potency is the fitted concentration of half-maximal effect; % is set by controls: 0 for no effect and ±100 for the full control effect; nearly all actives have a fitted effect of over 50% in size
MBNL1 TRFRET – blocks human MBNL1 binding to CUG repeat RNA, TR-FRET validation; shares compounds with MBNL1-CUG inh; TR-FRET MBNL1-His / biotin-(CUG)12 binding, 60 min; Potency, µM (highest dose often 57.6 µM), without a hit: at the top dose activity change, negative = inhibition, most hits filed as inhibitors; 50% of 140 active; AID 493199
MBNL1 AlphaScrn – confirmation of MBNL1-(CUG)12 RNA binding inhibitors, orthogonal format; shares compounds with MBNL1-CUG inh; AlphaScreen MBNL1-His / biotin-(CUG)12 binding; Potency, µM (doses to about 57.7 µM), without a hit: at the top dose activity, negative = inhibition, most hits filed as inhibitors; 30% of 140 active; AID 493205
Menin-MLL HTRF – MBNL1-CUG RNA binding inhibitor counterscreen activity | shares compounds with MBNL1-CUG inh | His-Menin/biotin-MLL peptide TR-FRET counterscreen | Potency, µM (highest dose often 57.6 µM), inactives show at the highest dose activity, negative = inhibition, usual class: inhibitors | 20% of 120 active | AID 651843
Tb PFK KinaseGlo – inhibits T. brucei PFK measured by ATP depletion. Potency, µM (series often up to 57.5 µM), without a hit: top-dose inhibition. AID 504636. Tb PFK enzyme, ATP depletion, Kinase-Glo Plus luminescence. 47% of 1,100 active. shares compounds with Tb PFK inh-1; calls by dose curve; note: potency is the fitted concentration of half-maximal effect; nearly all actives have a fitted effect of over 60% in size
Tb PFK inh-2 – validation of T. brucei phosphofructokinase inhibitors. shares compounds with Tb PFK inh-1. purified T. brucei PFK, ADP-Glo luminescence, 45 min. Potency, µM (doses to about 57.5 µM), without a hit: at the top dose activity change, negative = inhibition, usual class: inhibitors. 41% of 1,100 active;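 note: potency is the fitted concentration of half-maximal effect; plate controls were full PFK enzyme control for no effect and no enzyme control for full effect; nearly all actives have a fitted effect of over 60% in size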
Starred values were filed as active, the others as inactive; ? = inconclusive; nt = no result given; [ ] = dose if it differs, or a comment. Unless noted, calls come from the whole dose curve; as a rule, active = well fitted curve in the direction sought with a large enough effect; inconclusive = small, poorly fitted or top-dose-only effect, or another doubt; inactive = no such curve, though single readings can be large; an effect the other way counts as inactive or inconclusive.

SMILES	MBNL1-CUG inh	IMPase Li cell	RGS12 GoLoco inh	Tb PFK inh-1	NPSR antagonist	Tb PFK KinaseGlo	Tb PFK inh-2	others
Cc1ccc(-c2csc(Nc3ccc(S(N)(=O)=O)cc3)n2)o1	27%	10%	-27%	11µM*	-12%	?	?
O=C(O)CCCCC1SCC2NC(=O)NC21 (centres undefined)	0.1µM*	3%	23%	0%	-12%	nt	nt	MBNL1 TRFRET=0.041µM*;MBNL1 AlphaScrn=0.0041µM*;Menin-MLL HTRF=0.015µM*
O=C(Nc1cccc(Cl)c1)N1C[C@H]2C[C@@H](C1)c1cccc(=O)n1C2	-8%	nt	nt	3%	nt	nt	nt
c1cnc(N2CCC3(CCNCC3)CC2)nc1	nt	13%	13%	nt	nt	nt	nt
Oc1cc(Cl)ccc1Cl	nt	7%	2%	nt	nt	nt	nt
Cc1ccc(NC2c3ncccc3C(=O)N2Cc2cccs2)cc1C (centres undefined)	-3%	-2%	5%	?	3%	20%	-20%
CC1CC(Cl)CCC1C(=O)OC(C)(C)C (centres undefined)	nt	-2%	4%	nt	nt	nt	nt
O=C(Nc1ccc2c(c1)OCCO2)c1ccc(Cl)c([N+](=O)[O-])c1	nt	-3%	47%	27µM*	-23%	12µM*	27µM*
O=C(O)C[C@H]1OCC=C2CN3CC[C@@]45C6=CC(=O)C(=O)C([N+](=O)[O-])=C6N[C@H]4[C@H]1[C@H]2C[C@@H]35	nt	4%	3%[14.2 µM]	nt	nt	nt	nt
CCc1ccccc1NC(=O)CSc1ccsc1[N+](=O)[O-]	nt	19%	39%	?	8%	?	?
CCOC(=O)C1=C(N)OC2=C(C(=O)CC(C)(C)C2)C1c1cc(CSc2nnnn2C)cs1 (centres undefined)	nt	28%	30%	?	-43%	-1%	1%
CC[C@@H]1/C=C/C=C/C[C@H](C)[C@@H](O)[C@](C)(O)C(=O)[C@H](C)[C@@H](O)[C@H](C)C(=O)[C@H](C)[C@@H](O)[C@H](C)/C=C/C(=O)O[C@H]2[C@@H](C)[C@@H](CC1)O[C@@]1(CC[C@@H](C)[C@@H](C[C@H](C)O)O1)[C@@H]2C	nt	7%	0%	nt	nt	nt	nt
Cc1ccc(/C=C2/NC(=O)N(Cc3ccccc3F)C2=O)o1	8%	0%	-15%	?	13%	?	-27%
c1ccc([C@H]2CNCc3ccccc32)cc1	nt	10%	9%	nt	nt	nt	nt
COc1ccc2nc(NC(=O)CCc3nc(C4=CCN(C)CC4)no3)sc2c1	20µM*	24%[38.3 µM]	15%	4%	-1%[46.1 µM]	nt	nt	MBNL1 TRFRET=?;MBNL1 AlphaScrn=16µM*;Menin-MLL HTRF=?
Cc1ccsc1C(=O)C1CCCN(Cc2c(C)nn(C(C)C)c2C)C1 (centres undefined)	32µM*	21%	9%	0%	-3%	nt	nt	MBNL1 TRFRET=41µM*;MBNL1 AlphaScrn=-26%;Menin-MLL HTRF=-22%
O=C(O)[C@@H](c1ccccc1)N1Cc2ccccc2C1=O	40µM*	2%[38.3 µM]	3%	?	0%[46.1 µM]	?	?	MBNL1 TRFRET=26µM*;MBNL1 AlphaScrn=21µM*;Menin-MLL HTRF=-3%
Oc1ccc(/C=N/NP(=S)(c2ccccc2)c2ccccc2)c(O)c1O	2%	32%[38.3 µM]	7%	1%	?	nt	nt
C[C@@H]1Cc2c(Cl)cc(C(=O)N[C@@H](Cc3ccccc3)C(=O)O)c(O)c2C(=O)O1	nt	?	-16%	nt	nt	nt	nt
Cc1ccc(-c2ccc(/C=N/N=C3/NC(=O)C(CC(=O)O)S3)o2)c([N+](=O)[O-])c1 (centres undefined)	?	1%[38.3 µM]	9%	?	-9%[46.1 µM]	-34%	?
C=CCn1c(SCC(=O)N2CCOCC2)nc2scc(-c3ccco3)c2c1=O	1%	2%[38.3 µM]	1%	?	-19%[46.1 µM]	?	-25%
O=C(CSC1=NS(=O)(=O)c2ccccc2N1)c1ccccc1	nt	nt	nt	?	nt	21µM*	?
CCn1cc(CN2CCCC(C(=O)c3cccc(OC)c3)C2)c(C)n1 (centres undefined)	50µM*	19%	16%	-2%	-7%	nt	nt	MBNL1 TRFRET=?;MBNL1 AlphaScrn=-11%;Menin-MLL HTRF=-9%
Clc1ccc(C(Cl)(Cl)Cl)cc1Cl	nt	-2%	-19%	nt	nt	nt	nt
O=C(O)c1ccc(Nc2ncnc3c2cnn3Cc2ccccc2)cc1	-9%	-2%	10%	?	-11%	?	?
SMILES	MBNL1-CUG inh	IMPase Li cell	RGS12 GoLoco inh	Tb PFK inh-1	NPSR antagonist	Tb PFK KinaseGlo	Tb PFK inh-2	others
CCn1nc(-c2cccs2)nc2c(=O)n(C)c(=O)nc1-2	?	37%[38.3 µM]	6%	-3%	2.5µM*	nt	nt
Cc1c(C=O)c2ccccc2n1Cc1ccc([N+](=O)[O-])cc1	?	9%	12%	-25%	-17%	nt	nt
Clc1ccc2[nH]c3c(c2c1)CCNC3	-2%	nt	nt	?	nt	nt	nt
CCCN1C(=O)S/C(=C/c2ccc(N3CCOCC3)o2)C1=O	?	nt	62%	?	-26%	7%	-4%
O=C(Nc1nccs1)C(Cl)(Cl)Cl	-4%	6%	5%	-4%	-4%	nt	nt
CN1[C@H](CC(=O)c2ccccc2)CCC[C@H]1C[C@@H](O)c1ccccc1	nt	19%	1%	nt	nt	nt	nt
Cc1ccsc1C(=O)C1CCCN(Cc2ccc(-n3cccn3)cc2)C1 (centres undefined)	6.3µM*	10%	1%	-1%	18%	nt	nt	MBNL1 TRFRET=3.3µM*;MBNL1 AlphaScrn=?;Menin-MLL HTRF=18µM*
Cc1c(C(=O)OCc2ccccc2)[nH]c2c1C(=O)CC(c1ccco1)C2 (centres undefined)	1%	36%[38.3 µM]	19%	?	?	?	?
Cc1ccc(/C=C2/NC(=O)N(Cc3ccc(Br)cc3)C2=O)o1	6%	4%	-10%	15µM*	-25%	?	?
CN1CCC2(CC1)C(C#N)=C(N)NC(S)=C2C#N	4µM*	16%	183%	1%	-5%	nt	nt	MBNL1 TRFRET=33µM*;MBNL1 AlphaScrn=1%;Menin-MLL HTRF=16µM*
